TEAD-YAP block: TEAD-YAP interaction inhibition; inhibition, % at 9.12 µM; HEK-TIYL cells, TEAD-Gal4/YAP UAS-luciferase luminescence; hit rate 1.4% among 640,000; AID 1259422; in the data active means inhibition above about 32%;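 further: 0% = median of test compound wells and 100% = reference inhibitor wells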
MITF primary: blocks human microphthalmia-associated transcription factor; hit rate 0.91% among 650,000; AlphaScreen MITF homodimerization, bead proximity signal; inhibition, % at 2.6 µM; in the data active means inhibition above about 50%;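 further: 0% = vehicle wells with protein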
FBW7 activator: human FBW7 E3 ligase activation, primary screen | Q969H0 | AlphaScreen FBW7–phospho-cyclin E peptide binding, activator screen | normalized activity (activation), % at 26.1 µM | hit rate 0.13% among 650,000 | AID 1259310; in the data active means normalized activity above about 1.9%;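 further: purified mutant Fbw7 with reduced substrate affinity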
GPR151 ag: activates the human receptor GPR151; Q8TDV0; PathHunter beta-arrestin GPR151 cells, luminescence; activation, % at 11.2 µM; hit rate 1% among 650,000; in the data active means activation above about 4.9%;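 further: 0% = median of compound wells and 100% = cells with positive control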
GPR151 conf act: human GPR151 activation, confirmation screen | shares compounds with GPR151 ag | GPR151 PathHunter beta-arrestin cells, luminescence, 90 min; % of EA-reagent control over plate median | 6,700 tested, under 10 active | AID 1508609 | activation, % at 11.2 µM;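 active means mean percent activation across replicates above the confirmation screen cutoff of 4.91%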
GPR119 counter: activates human GPR119 in a GPR151 counter-screen | shares compounds with GPR151 ag | GPR119 PathHunter beta-arrestin cells, luminescence, 90 min; 0 = compound-well median, 100 = enzyme-acceptor control | activation, % at 11.2 µM | hit rate 0.3% among 6,700;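 active means mean percent activation in the counterscreen above 29.09%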;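 further: counterscreen on off-target GPR119 to flag nonselective hits from the GPR151 activator screen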
The depositor's hits bear a star; . = no result shown; ! = a repeat was not active. An excerpt weighted towards active compounds, which were near 3.4% of everything screened.

SMILES	TEAD-YAP block	MITF primary	FBW7 activator	GPR151 ag	GPR151 conf act	GPR119 counter
CNCc1ccc(-c2ccc(Cl)cc2)o1	-9	14	0	5.0*	0	-4
NS(=O)(=O)c1ccc(CCNC(=O)c2ccccc2Oc2ccccc2)cc1	-1	-8	-1	6.7*	-1	-4
COc1ccc(NC(=O)/C=C/C(=O)O)cc1	-7	4	0	-2	.	.
O=C(NC1CCC(NC(=O)c2cccc(F)c2)CC1)c1cccc(F)c1 (stereo unspecified)	4	-1	0	9.4*	0	-5
CCOC(=O)C1=C(C)NC(=O)NC1c1cc(I)ccc1OCC (stereo unspecified)	2	-14	0	-2	.	.
CCOc1ccc(NC(=O)CC2S/C(=N\N=C(/C)c3ccc(Cl)cc3)NC2=O)cc1 (stereo unspecified)	4	5	0	6.7*	0	-9
COc1cc(NC(=O)C2CCCN2S(=O)(=O)c2cccc3cccnc23)cc(OC)c1 (stereo unspecified)	-22	14	0	-1	.	.
CCC(=O)NNC(=O)C(C)Oc1ccc(Cl)cc1Cl (stereo unspecified)	-9	11	0	1	.	.
O=P(O)(O)C(O)(CCNC(=S)Nc1ccc(Br)cc1)P(=O)(O)O	0	21	0	2	.	.
CNCc1ccc(-c2ccc(Br)cc2)o1	-3	11	0	0	.	.
NS(=O)(=O)c1ccc(CCNC(=O)c2ccccc2Cl)cc1	2	-6	0	1	.	.
C=CCN1C(=O)C(CC(=O)Nc2cccc(C(C)=O)c2)SC1=Nc1ccc(OC)cc1 (stereo unspecified)	5	-4	0	5.7*	0	0
COc1ccccc1/C=N/N=C1/NC(=O)C(CC(=O)Nc2ccc(Cl)cc2)S1 (stereo unspecified)	3	-2	0	1	.	.
COc1ccc(-c2[nH]c(=S)[nH]c(=O)c2C#N)cc1	6	3	0	1	.	.
COc1cc(/C=N/NC(=O)Cn2nnc(-c3ccccc3)n2)cc2sc(=O)oc12	9	5	0	8.0*	0	4
c1nc(NCC2CCCO2)c2c3c(sc2n1)CCC3 (stereo unspecified)	-1	-3	0	7.6*	0	6
COc1ccc(OC)c(N2C(=O)C3CC(C)=C(C)CC3C2=O)c1 (stereo unspecified)	-1	5	0	-1	.	.
Cc1nc(N)n(N)c(=O)c1Cc1ccccc1	-2	-9	0	6.4*	1	-3
COc1cccc(C(=O)COC(=O)c2ccc3c(c2)OCO3)c1	-3	-10	0	5.3*	0	2
Cc1ccc(C(=O)Nc2ccc(C(=O)N/N=C/c3cccc(C)n3)cc2)cc1	14	1	0	6.1*	0	-3
CN1CCC(C(=S)Nc2ccc(Cl)cc2)/C1=C\[N+](=O)[O-] (stereo unspecified)	-31	-4	0	2	.	.
CCC(C)NC(=O)CN(c1cccc(C(F)(F)F)c1)S(=O)(=O)c1ccccc1 (stereo unspecified)	6	-10	0	10.0*	0	3
COc1ccc(C2C=C(c3ccc(Br)cc3)Nc3nc4ccccc4n32)cc1 (stereo unspecified)	-64	5	0	2	.	.
Cc1ccc(C2=CC(c3ccccc3)n3nnnc3N2)cc1 (stereo unspecified)	-12	-3	0	7.3*	0	-1
O=C(O)CN1C(=O)SC(Nc2ccccc2)C1=O (stereo unspecified)	-7	0	0	-3	.	.
SMILES	TEAD-YAP block	MITF primary	FBW7 activator	GPR151 ag	GPR151 conf act	GPR119 counter
O=C(NCc1ccc2c(c1)OCO2)C(=O)Nc1ccccc1	-22	16	0	-1	.	.
COc1ccc(N=C2SC(CC(=O)Nc3ccccc3)C(=O)N2CCN(C)C)cc1 (stereo unspecified)	3	18	0	0	.	.
COCCN1C(=S)NC2CC1(C)Oc1ccccc12 (stereo unspecified)	-7	-10	0	6.1*	0	-10
COc1ccc(-c2nc(NCCO)c3ncn(C4CCCCC4)c3n2)cc1	-4	12	0	6.0*	1	-4
COc1ccc(Cl)cc1N1C(=O)C2CC(C)=C(C)CC2C1=O (stereo unspecified)	15	-5	0	6.8*	0	-6
Nc1ccccc1C(=O)N1CCC(N2C(=O)Cc3ccccc32)CC1	-11	-3	0	2	.	.
CCN(CC)CCNC(=O)c1cc(Cl)c(N)cc1OC	-7	6	0	6.6*!	1	0
CCOC(=O)C1=C(O)/C(=C/c2ccccc2)SC1=Nc1ccccc1	-3	21	0	-1	.	.
O=C(CCn1c(=S)[nH]c2ccccc2c1=O)N1CCc2ccccc2C1	3	2	0	-1	.	.
CC(C)(C)C1=NN(CCC(=O)O)C(=O)c2cc3ccccc3n2C1	0	-2	0	7.7*	0	10
CCS/C(=C(\C#N)C(N)=O)c1ccc(-c2ccccc2)[nH]1	7	-2	0	5.2*	0	5
Cc1ccc(-c2csc(N3C(=O)CNC3=S)n2)cc1	-46	16	0	5.7*	-2	-19
O=C(N/N=C/c1ccccc1O)c1ccc(Cl)cc1Cl	-36	21	0	5.1*	0	3
CCNC(=O)C(C)Oc1ccc(Cl)cc1C (stereo unspecified)	2	-8	0	5.5*	0	5
O=C(O)C1CC=C(Cl)CC1C(=O)Nc1ccn[nH]1 (stereo unspecified)	6	-6	0	10.0*	0	0
COc1ccccc1/C=N/NC(=O)c1ccccc1O	-29	-1	0	7.1*	0	-7
Cc1ccc(C2C=C(c3ccc(Br)cc3)Nc3nc4ccccc4n32)cc1 (stereo unspecified)	-65	4	0	5.9*	-1	-1
O=C(N/N=C/c1cccnc1)c1ccc(Br)cc1	-17	-14	0	-2	.	.
CC(C)OCCCNC(=O)CC1Sc2ccccc2NC1=O (stereo unspecified)	0	5	0	0	.	.
CCCC(=O)Oc1ccc2c(c1)c(C(=O)OCC)c(C)n2C	-4	-5	0	-1	.	.
CCC1CCCCN1CCN1C(=O)C2C(C(=O)Nc3cccc(C)c3)C3C=CC2(O3)C1C(=O)NC1CCCC(C)C1C (stereo unspecified)	6	1	0	13*	0	-5
COCCNC(=O)c1cc2c(n(-c3ccc(C)cc3)c1=O)CC(C)(C)CC2=O	-9	-2	0	-1	.	.
COCC(=O)NNC(=O)C(C)Oc1ccc(Cl)cc1Cl (stereo unspecified)	10	-2	0	5.0*	0	8
COC(=O)C1=C(C)N(c2ccc(Cl)cc2)C(=O)/C1=C\c1ccco1	6	9	0	3	.	.

Screening results as filed in PubChem.
